From PubChem BioAssay
CD40 NFkB inh = CD40 pathway inhibition in BL2 cells. BL2 NF-kB luciferase reporter, CD40L-induced, 4 h. inhibition, % at 10 µM. 83,000 compounds, 0.94% hits. AID 1053188;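 active = mean inhibition of at least 50% with a set share of replicates also reaching that level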;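 also: 0% = neutral control wells and 100% = IKK inhibitor VII at 50 µM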
* = called active by the depositor; ! = not confirmed by another sample; [ ] = remark or other dose. The full list was thinned out, with hits kept by preference.

SMILES	CD40 NFkB inh
C[C@H]1CN([C@@H](C)CO)C(=O)CCCn2nncc2CO[C@H]1CN(C)Cc1ccc(Cl)c(Cl)c1	13[25 µM]
O=C(C[C@@H]1C[C@H]2c3cc(NC(=O)c4cccnc4)ccc3O[C@H]2[C@H](CO)O1)NC1CCCC1	0
O=C1N[C@@H](Cc2ccccc2)COCc2cn(nn2)CC[C@H]1Cc1ccccc1	-5
C/C=C/c1ccc([C@H]2[C@@H](CO)N[C@@H]2CNC(=O)Cc2ccccc2)cc1	2[25 µM]
CCc1nnc(NC(=O)C2CCCN(C(=O)c3ccc(Cl)cc3)C2)s1 (stereo not given)	-40
C[C@H]1CN([C@@H](C)CO)C(=O)c2ccccc2-c2ccccc2CO[C@H]1CN(C)Cc1cccc(F)c1	7
CO[C@@H]1CN(C)C(=O)c2ccc(NC(=O)c3ccccc3F)cc2OC[C@H](C)N(C)C[C@H]1C	-1[25 µM]
c1ccc(-c2nc(-c3ccccn3)no2)cc1	87*
CCOC(=O)NCC(Cc1ccc(OCCc2nc(-c3ccccc3)oc2C)cc1)N/C(C)=C/C(=O)c1ccc(C(F)(F)F)cc1 (stereo not given)	25[25 µM]
CCOCCCNC(=O)/C(C#N)=C/c1ccc(Cl)c([N+](=O)[O-])c1	73*
C[C@@H]1CN([C@@H](C)CO)C(=O)Cc2cc(NS(=O)(=O)c3ccc(F)cc3)ccc2O[C@@H]1CN(C)Cc1ccncc1	3[25 µM]
Cc1ccc(C)c(C(=O)NCCN(C)C)c1	7
C[C@@H]1CN([C@H](C)CO)C(=O)c2ccccc2-c2ccccc2CO[C@@H]1CN(C)S(=O)(=O)c1cccc(C#N)c1	-13[25 µM]
C[C@@H]1CN([C@@H](C)CO)C(=O)Cc2cc(NC(=O)Nc3ccc(C(F)(F)F)cc3)ccc2O[C@H]1CN(C)Cc1ccccc1	-4
Cc1cccc(S(=O)(=O)N2C[C@@H]3N[C@H](C2)C3c2ccc(-c3cccc(C#N)c3)cc2)c1 (stereo not given in full)	-7
CSc1nc2c([nH]1)c(=S)n(C)c(=O)n2C	74*
CO[C@@H]1CN(C)C(=O)c2ccc(NC(=O)C3CCOCC3)cc2OC[C@@H](C)N(C(=O)C2CCOCC2)C[C@H]1C	-1
COc1ccc(S(=O)(=O)NCC(=O)N(CC(=O)NC(C)(C)C)Cc2cccs2)cc1	6
Cc1ccnc(Nc2nc3ccccc3o2)n1	68*
COc1cccc(C(=O)Nc2ccc3c(c2)C(=O)N(C)[C@@H]2CC[C@@H](CC(=O)NCc4ccc(F)cc4)O[C@H]2CO3)c1	1[25 µM]
C[C@H]1CN(C)C(=O)c2cccc(N(C)C)c2O[C@@H]1CN(C)S(C)(=O)=O	4
Cc1nc(-c2ccc(F)cc2)c(CC(=O)N(C)CC(=O)Nc2ccccc2C(F)(F)F)s1	6
O=C(C[C@@H]1CC[C@H]2[C@@H](COC[C@@H](O)CN2CC2CCCC2)O1)NCc1ccc(Cl)cc1	5
O=C(N/N=C/c1ccc([N+](=O)[O-])o1)C1CCCC1	-2
O=C(C[C@@H]1CC[C@H]2[C@@H](COC[C@H](O)CN2C(=O)c2ccc(F)cc2)O1)N1CCCCC1	-9[25 µM]
SMILES	CD40 NFkB inh
COc1ccc2nc(C)[nH]c(=O)c2c1	3
COc1ccc(C(=O)NC2c3ccccc3-c3ccccc32)cc1	14
CO[C@H](CN(C)C(=O)c1ccccc1F)[C@@H](C)CN([C@@H](C)CO)S(=O)(=O)c1ccccc1	4
COC(=O)C1=C(C(=O)OC)C(C(=O)OC)C(C(=O)OC)C(C(=O)OC)(C(=O)OC)C(C(=O)OC)=C1C(=O)OC (stereo not given)	75*
C[n+]1c2n(c3ccccc31)N=C(c1ccc(-c3ccccc3)cc1)CS2	70*
O=C1NCCOCn2nncc2CC[C@@H]1Cc1ccccc1	-1
O=C(C[C@H]1CC[C@H]2NC[C@H](O)COC[C@@H]2O1)NCCN1CCCCC1	-8[25 µM]
COc1ccc(S(=O)(=O)N(C)C[C@H]2OCCCC[C@H](C)Oc3ccc(NC(=O)Nc4ccc(F)cc4)cc3C(=O)N([C@H](C)CO)C[C@@H]2C)cc1	4
CCc1csc(N2[C@H](C#N)[C@H](c3ccc(C#Cc4ccc(F)cc4)cc3)[C@H]2CO)n1	77*[25 µM]
CC(C)NC(=O)N(C)C[C@@H]1Oc2ccc(N(C)C)cc2CC(=O)N(C)C[C@@H]1C	4
N#C[C@H]1[C@H](c2ccccc2-c2ccccc2)[C@H](CO)N1C(=O)NC1CCCC1	27[25 µM]
O=C(c1cnccn1)N1CC(=O)N2[C@H](CO)[C@@H](c3ccc(-c4cccc(F)c4)cc3)[C@@H]2C1	-3[25 µM]
O=C(CN1C(=O)c2ccccc2S1(=O)=O)c1ccc2c(c1)OCCO2	95*
Cc1onc(-c2ccccc2)c1C(=O)OCC(=O)Nc1ccccc1	-12
C[C@@H]1CN([C@@H](C)CO)C(=O)Cc2cc(NC(=O)Cc3cn(C)c4ccccc34)ccc2O[C@H]1CN(C)Cc1ccc(C(F)(F)F)cc1	66*[25 µM]
C[C@@H]1CN([C@@H](C)CO)C(=O)c2cc(NC(=O)Nc3ccc(F)cc3)ccc2O[C@@H]1CN(C)S(=O)(=O)c1ccc(Cl)cc1	14
Cc1ccc(CC(=O)Nc2ncc([N+](=O)[O-])s2)cc1	-47
COc1ccc(C(=O)ON=C2CCN(C)CC2)cc1	11
Cc1cccc(-c2ccc(C3[C@@H]4CN(C(=O)C5CCC5)C[C@H]3N4)cc2)c1 (stereo not given in full)	14
Fc1ccc(-c2nnc(NC3=NCCCCC3)o2)cc1	74*
COc1cc(CN2[C@@H]3CNC[C@H]2C3c2ccc(-c3ccc(C)cc3)cc2)cc(OC)c1 (stereo not given in full)	-5[25 µM]
O=C(CN1CCOCC1)N1CC(=O)N2[C@H](C1)[C@H](c1ccc(-c3cccc(F)c3)cc1)[C@@H]2CO	-5[25 µM]
CC(=O)N1[C@H](CO)[C@H](c2ccc(C3=CCCC3)cc2)[C@@H]1CNC(=O)CN(C)C	5
C[C@@H]1CN([C@H](C)CO)C(=O)c2cc(NS(=O)(=O)c3cccs3)ccc2O[C@@H](C)CCCCO[C@H]1CN(C)Cc1ccc(Cl)c(Cl)c1	56*[25 µM]
CC(C)CC(NC(=O)N1CCCCCC1)C(=O)NC(Cc1cn(C)c2ccccc12)C(=O)NC(Cc1ccccn1)C(=O)O (stereo not given)	-1[25 µM]
SMILES	CD40 NFkB inh
COc1cccc(S(=O)(=O)N2C[C@@H]3N[C@H](C2)C3c2ccc(/C=C/c3ccccc3)cc2)c1 (stereo not given in full)	46*!
COc1cccc(/C=N/NC(=O)N/N=C/c2cccc(OC)c2O)c1O	-59
COCC(=O)N1CC(=O)N2[C@H](C1)[C@@H](c1ccc(-c3cccnc3)cc1)[C@@H]2CO	0
Cc1ccc(-c2ccc(C3[C@@H]4CN(C(=O)Nc5ccc(C(F)(F)F)cc5)C[C@H]3N4)cc2)cc1 (stereo not given in full)	25[25 µM]
COc1ccc2c3c([nH]c2c1)[C@@H](CO)N(Cc1ccc(Cl)cc1)CC31CN(S(C)(=O)=O)C1	11[25 µM]
COC(=O)N(C)C[C@@H]1OCc2ccccc2-c2c(n(C)c3ccccc23)C(=O)N([C@@H](C)CO)C[C@@H]1C	-6
O=C(c1cc2c(c(-c3cccc(Br)c3)n1)[C@@H](CCO)NC2)N1CCCCC1	-11[25 µM]
COc1ccccc1S(=O)(=O)N(C)C[C@@H]1OCc2ccccc2-c2c(n(C)c3ccccc23)C(=O)N([C@@H](C)CO)C[C@@H]1C	-1
O=C(CN1CCCCCC1)N1c2ccccc2C=Cc2ccccc21	25
O=C(Nc1nc(-c2ccc3c(c2)OCCO3)cs1)c1ccco1	-5
C[C@@H]1CN([C@@H](C)CO)C(=O)Cc2cc(NS(=O)(=O)c3ccc(F)cc3)ccc2O[C@H]1CN(C)Cc1ccc(C(F)(F)F)cc1	72*
O=C(O)c1ccccc1O	4
Cn1cnc(CCNC(=O)C[C@@H]2CC[C@@H]3[C@H](COC[C@H](O)CN3C(=O)Nc3ccc(C(F)(F)F)cc3)O2)c1	5[25 µM]
